Hit rate of the full screen: of about 330,000 compounds, about 610 (0.18%) were called active. Roughly 2% stayed inconclusive and do not appear here. For the sample, actives were picked, then their nearest neighbours and some compounds at random. A number with no mark means an inactive call. The call rests on the fitted dose curve.
Test: qHTS of Yeast-based Assay for SARS-CoV PLP; further: nearly all actives have a fitted effect of over 55% in size; on activity, positive = growth rescue: 0% is about no effect
Settings: S. cerevisiae expressing SARS-CoV PLpro; Potency: growth rescue; series mostly up to 32.9 µM; activity, positive = growth rescue: at the top concentration
Potency means the concentration at half of the fitted maximal effect.

| SMILES | activity, positive = growth rescue [%] | Potency |
| --- | --- | --- |
| Cc1cc2c(cc1S(=O)(=O)CCC(=O)NCc1ccccc1)OCC(=O)N2 | 0.684 | – |
| Cc1ccccc1OCc1nnc(SCC(=O)N2c3ccccc3Sc3ccc(Cl)cc32)o1 | -4.39 | – |
| CCc1ccc(-c2nn(-c3ccccc3)cc2CSC(=N)N)cc1 | 14.6 | – |
| O=c1c(Cl)c(NCc2ccc(F)cc2Cl)cnn1C12CC3CC(CC(C3)C1)C2 | -19.4 | – |
| Cc1ccc(S(=O)(=O)n2cccc2CO)cc1 | 1.41 | – |
| CC12CCC(C(=O)N(NC(=O)c3ccccc3O)C1=O)C2(C)C (stereo not drawn) | – | 2.82 µM (active) |
| CC1CN(C(=S)Nc2ccccc2F)CC(C)O1 (stereo not drawn) | 0.954 | – |
| Cc1ccc(-n2[nH]c(C)c(/C=N/NC(=O)c3cccc([N+](=O)[O-])c3)c2=O)cc1C | – | 1.26 µM (active) |
| COc1cccc(NC(=O)CN(C)C(C)C(=O)Nc2ccc(C#N)cc2)c1 (stereo not drawn) | 1.84 | – |
| CCCCCOc1ccc(/C=C/C(=O)NCCc2nc3ccccc3[nH]2)cc1OC | 7.21 | – |
| CC(C)CCNC(=O)C1CCCN(S(=O)(=O)c2ccc(F)cc2)C1 (stereo not drawn) | -1.9 | – |
| CCOC(=O)c1c(N)c(C#N)nn1-c1ccccc1C(=O)OC | 1.15 | – |
| COC(=O)CCC(=O)N1CCCC(CO)(Cc2ccccc2)C1 (stereo not drawn) | 0.483 | – |
| COc1ccccc1N1CCN(C(CNC(=O)Oc2ccccc2)c2cccnc2)CC1 (stereo not drawn) | -2.51 | – |
| O=C(Cn1cnc2c(nnn2-c2ccccc2)c1=O)N1CCC(Cc2ccccc2)CC1 | 1.22 | – |
| O=C(CN1C(=O)/C(=C/c2ccccc2F)Sc2ccccc21)NCc1cccnc1 | 1.48 | – |
| CCCCOc1ccc(NC(=O)[C@@H]2CCCN2C(=O)C2CCN(S(=O)(=O)c3ccc(C)cc3)CC2)cc1 | -8.3 | – |
| O=C(NN1C(=O)C2C3C=CC(C3)C2C1=O)c1ccco1 (stereo not drawn) | 15 | – |
| Cc1ccc2occ(/C=N/NC(=O)c3ccccc3C)c(=O)c2c1 | -12.5 | – |
| O=c1[nH]c2ccc(S(=O)(=O)N3CCCC3)cc2[nH]1 | 1.84 | – |
| S=c1[nH]c(-c2cccs2)cn1-c1ccccc1 | – | 11.2 µM (active) |
| COc1ccc(NC(=O)C2CCC(CNS(=O)(=O)c3csc(C(N)=O)c3)CC2)cc1OC (stereo not drawn) | 2.32 | – |
| CC1(C)CN=C(N2CCN(c3ncnc4sc5c(c34)CCCC5)CC2)S1 | 1.6 | – |

| SMILES | activity, positive = growth rescue [%] | Potency |
| --- | --- | --- |
| COC(=O)CCc1sc(Nc2ccc(Br)cc2)nc1-c1ccc(OC)cc1 | -25.4 | – |
| Cc1ccc(SCC(=O)c2sc(-c3ccccc3)nc2C)cc1 | – | 3.55 µM (active) |
| O=C(NC1CCN(C(=S)NCc2ccco2)CC1)c1ccc(F)cc1 | 2.87 | – |
| O=C(CSc1cccc2cccnc12)N/N=C/c1cccnc1 | 2.68 | – |
| O=c1oc2ccccc2cc1-c1cn(-c2ccccc2)c(=S)[nH]1 | -4.67 | – |
| COc1cccc(NC(=O)c2ccccc2N(Cc2ccccc2)S(C)(=O)=O)c1 | 4.18 | – |
| CN(Cc1ccc2nsnc2c1)Cc1nc(Cc2cccc(F)c2)no1 | -0.45 | – |
| O=C(Nc1ccc(S(=O)(=O)N2CCCCC2)cc1)C1CC(=O)N(c2ccc(F)cc2)C1 (stereo not drawn) | 0.241 | – |
| CCOC(=O)CN1C(=O)N[C@@H](c2ccc(Br)cc2)C(C(C)=O)=C1C | -4.65 | – |
| CCCCC(=O)N(c1ccc(OC)cc1)C1C=CS(=O)(=O)C1 (stereo not drawn) | -1.73 | – |
| COC(=O)c1cc(OC)c(OC)cc1NC(=O)CSc1ccc(C)cc1 | 5.7 | – |
| COc1ccc2ccccc2c1/C=N/NC(=O)c1cc(C)[nH]n1 | -2.51 | – |
| Cc1cc2ccccn2c1C(=O)c1cccc(S(=O)(=O)N2CCOCC2)c1 | 1.01 | – |
| COc1ccc(N(C(=O)CNC(=O)c2ccco2)C(C(=O)NCC2CCCO2)c2ccccc2)cc1Cl (stereo not drawn) | 3.16 | – |
| Cc1ccc(C(=O)COC(=O)CCN2C(=O)C3C4CC(C(Br)C4Br)C3C2=O)cc1 (stereo not drawn) | – | 12.6 µM (active) |
| O=C(OCC1O[C@@H](OC(=O)c2cc(O)c(O)c(O)c2)[C@@H](OC(=O)c2cc(O)c(O)c(O)c2)[C@@H](OC(=O)c2cc(O)c(O)c(O)c2)[C@@H]1OC(=O)c1cc(O)c(O)c(O)c1)c1cc(O)c(O)c(O)c1 (stereo partly drawn) | – | 5.62 µM (active) |
| Cn1c(=O)n(C)c2cc(CNc3ccc(N4CCOCC4)c(C(=O)O)c3)ccc21 | -1.54 | – |
| Cc1cc(OCCOc2cccc3cccnc23)c(C)cc1Cl | 7.06 | – |
| CCCCN(CC(=O)Nc1cccc(S(=O)(=O)N2CCCC2)c1)Cc1nc2ccccc2c(=O)[nH]1 | 4.19 | – |
| O=C(CN1C(=O)NC2(CCCCCCC2)C1=O)NCc1ccc(F)cc1 | -2.13 | – |
| COc1cccc(C(CC(=O)NCCN2CCOCC2)NS(=O)(=O)c2ccc(C)cc2)c1OC (stereo not drawn) | 2.49 | – |
| CN1CCN(C2=NCCO2)CC1 | -0.788 | – |
| CC(C)C(C)NC(=O)COc1nc2ccccc2nc1N(C)C1CCCCC1 (stereo not drawn) | 1.94 | – |

| SMILES | activity, positive = growth rescue [%] | Potency |
| --- | --- | --- |
| COc1cc(N2CCCC2)c(OC)cc1/C=C(/C#N)c1cccc(Br)c1 | 11.2 | – |
| CC1CCCCC1NC(=O)/C(C#N)=C/C=C/c1ccccc1[N+](=O)[O-] (stereo not drawn) | -0.169 | – |
| COc1ccc(CC(=O)N/N=C/c2cc([N+](=O)[O-])cc(Br)c2O)cc1 | -3.04 | – |
| COC(=O)[C@]1(C)CCC[C@@]2(C)C3CC[C@]4(OC(C)=O)C[C@@]3(CCC21)CC4=NO (stereo partly drawn) | -11.5 | – |
| COc1cccc(NC(=S)NC(=O)c2c(Cl)c(C)nn2C)c1 | 8.27 | – |
| COc1ccc(CNC(=O)c2c[nH]c3c(OC)cc(OC)cc3c2=O)cc1 | 2.43 | – |
| COC(=O)c1ccc(C(NC(=O)OCc2ccccc2)/C(C)=C/[C@@H](C)C(=O)NCc2ccc(OC)c(OC)c2)cc1 (stereo partly drawn) | -0.683 | – |
| COc1ccc(Cl)cc1NC(=O)CCS(=O)(=O)c1cc2c(cc1C)NC(=O)CO2 | -0.255 | – |
| CCCCOC(=O)CNc1nnc(SCC(=O)OCC)[nH]c1=O | -2.39 | – |
| O=C(NN1C(=O)C2CCCCC2C1=O)c1ccco1 (stereo not drawn) | 1.51 | – |
| Cc1ccc(OCCC(=O)Nc2ccc(S(=O)(=O)Nc3nccs3)cc2)cc1 | 0.527 | – |
| C=CCn1c(C23CC4CC(CC(C4)C2)C3)n[nH]c1=S | – | 11.2 µM (active) |
| Cc1cccc(C)c1NC1=NC(=S)N(c2ccc(N(C)C)cc2)C1(C)C | -1.52 | – |
| Cc1nn2c(c1-c1ccccc1)N=C(c1ccco1)CC2c1ccccc1 (stereo not drawn) | -7.14 | – |
| O=C(C(NS(=O)(=O)c1cccc2nsnc12)c1ccccc1)N1CCN(c2ccccc2)CC1 (stereo not drawn) | 3.85 | – |
| CCCCc1ccc(NC(=O)CN2C(=O)NC(Cc3ccccc3)C2=O)cc1 (stereo not drawn) | -2.87 | – |
| CC1(c2ccc(Cl)cc2Cl)NC(=O)N(CC(=O)Nc2cccnc2Cl)C1=O (stereo not drawn) | 0.863 | – |
| COC(=O)C[n+]1cccc2ccccc21 | -1.62 | – |
| Nc1ccc(Nc2cc(O)c3ncccc3c2)cc1 | 4.05 | – |
| O=C(CCc1nnc(CCCCc2ccccc2)o1)NC(c1cccnc1)C(F)(F)F (stereo not drawn) | 0.42 | – |
| COc1ccc(N(CCC(=O)NCCc2ccccc2)S(=O)(=O)c2ccc(C)cc2C)cc1 | -9.76 | – |
| O=C(CN1C(=O)/C(=C\c2ccc(C(F)(F)F)cc2)Sc2ccccc21)NCc1ccco1 | – | 12.6 µM (active) |

Reference: PubChem BioAssay AID485353 (National Center for Advancing Translational Sciences (NCATS), 2010)
